Experimental findings from PubChem BioAssay (NCI) are described below.

Among the test systems are SR leukemia; RPMI-8226 leukemia; OVCAR-8 ovarian; OVCAR-5 ovarian; OVCAR-4 ovarian; SK-OV-3 ovarian; IGROV1 ovarian; OVCAR-3 ovarian; HS 578T breast; NCI/ADR-RES ovarian; T-47D breast; BT-549 breast; MDA-MB-435 melanoma; SW-620 colon; MCF7 breast; HCT-116 colon; HCC-2998 colon; KM12 colon; MDA-MB-468 breast.
Holding throughout (test): NCI-60 one-dose screen, 48 h (100 = growth as untreated, 0 = no growth, -100 = all killed)
Common to all, as to conditions: 10 µM

Structures are written as SMILES. This is part of a sample that, as a whole, favours compounds with a hit. Of some 83,000 tested, about 20% had one in any assay.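 Treatment: one concentration, 48 hours, 96-well format. Scoring: percent growth, with anything below 10 considered active.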 Values without a mark were called inactive. Calls of active or inactive are those of the source.

As to `CCCCSc1nc(Nc2ccc(/C(C)=N/NC(N)=S)cc2)c(C#N)c(-c2ccc(F)cc2)n1`, the growth with SR leukemia is 52.4%; in the assay on RPMI-8226 leukemia, 58.2%; in the assay on OVCAR-8 ovarian it was 7.66% (active); in the assay on OVCAR-5 ovarian, 64.4%; in the assay with OVCAR-4 ovarian, 16.3%; in the assay on SK-OV-3 ovarian, 78.4%. Moreover, the growth was 49.6% in the assay with IGROV1 ovarian; 35.4% in the assay on OVCAR-3 ovarian; 28.8% with HS 578T breast; 37.5% in the assay with NCI/ADR-RES ovarian; 46.8% in the assay with T-47D breast; 31.5% in the assay with BT-549 breast. In addition, the growth is 78.6% with MDA-MB-435 melanoma; 67.7% in the assay with SW-620 colon; 41.3% with MCF7 breast; 36.3% in the assay on HCT-116 colon; 66.9% in the assay with HCC-2998 colon; 60.2% with KM12 colon. Besides, the growth in the assay with MDA-MB-468 breast was -1.25% (active).

Regarding `COc1ccc(-c2ccc(SCC(=O)Nc3ccc(C#N)cc3)nn2)cc1`, the growth with SR leukemia is 89.2%; in the assay with RPMI-8226 leukemia, 91%; in the assay with OVCAR-8 ovarian it was 88.8%; in the assay with OVCAR-5 ovarian, 101%; in the assay on OVCAR-4 ovarian, 83.8%; in the assay with SK-OV-3 ovarian, 91.6%. For the same compound, the growth was 88.4% in the assay with IGROV1 ovarian; 121% in the assay with OVCAR-3 ovarian; 67.8% with HS 578T breast; 83.7% in the assay on NCI/ADR-RES ovarian; 79.5% in the assay with T-47D breast; 88.6% with BT-549 breast. Moreover, the growth with MDA-MB-435 melanoma was 98.8%; in the assay on SW-620 colon it was 102%; with MCF7 breast, 88.8%; in the assay on HCT-116 colon, 87%; with HCC-2998 colon, 104%; with KM12 colon it was 99.9%. Further, the growth in the assay with MDA-MB-468 breast was 88.1%.

For `Cc1noc2c(Cc3ccccc3)nn(CC(=O)N/N=C/c3ccc(Br)cc3)c(=O)c12`, the growth was 90.6% in the assay with SR leukemia; 78.6% with RPMI-8226 leukemia; 9.24% (active) in the assay on OVCAR-8 ovarian; 62.5% in the assay on OVCAR-5 ovarian; -61.9% (active) in the assay with OVCAR-4 ovarian; 43.8% in the assay with SK-OV-3 ovarian. Moreover, the growth in the assay on IGROV1 ovarian was 53.4%; in the assay with OVCAR-3 ovarian, -33.6% (active); with HS 578T breast it was 30.7%; with NCI/ADR-RES ovarian, 58%; in the assay with T-47D breast, 8.11% (active); in the assay on BT-549 breast it was 87.2%. The growth with MDA-MB-435 melanoma was 70.2%; in the assay on SW-620 colon, 54.6%; in the assay with MCF7 breast, 45.4%; in the assay on HCT-116 colon it was 24.7%; with HCC-2998 colon, 85.3%; with KM12 colon it was 73.8%. The growth in the assay on MDA-MB-468 breast was 78.1%.

With `CCOc1ccc(Nc2nc3ccccc3nc2Nc2ccc(OCC)cc2)cc1`, the growth in the assay on SR leukemia was 42.2%; in the assay with RPMI-8226 leukemia it was 18.5%; with OVCAR-8 ovarian it was 58.3%; in the assay with OVCAR-5 ovarian, 107%; in the assay with OVCAR-4 ovarian, 52.7%; in the assay with SK-OV-3 ovarian, 108%. The growth in the assay on IGROV1 ovarian was 55%; with OVCAR-3 ovarian it was 22.5%; in the assay on HS 578T breast, 107%; in the assay on NCI/ADR-RES ovarian, 65%; with T-47D breast, 32.1%; with BT-549 breast it was 70.7%. The growth in the assay on MDA-MB-435 melanoma was 52.9%; in the assay on SW-620 colon, 75.5%; with MCF7 breast, 32.9%; in the assay on HCT-116 colon, 17.8%; in the assay on HCC-2998 colon, 90.2%; in the assay with KM12 colon it was 47.4%. Further, in the assay with MDA-MB-468 breast, the growth was 25.4%.

Take `COc1cccc(/C=C2\N=C(C)N(CCc3ccc(S(N)(=O)=O)cc3)C2=O)c1`: the growth in the assay with SR leukemia was 82.1%; in the assay with RPMI-8226 leukemia it was 97.2%; with OVCAR-8 ovarian, 102%; in the assay with OVCAR-5 ovarian, 99.8%; in the assay with OVCAR-4 ovarian it was 104%; with SK-OV-3 ovarian, 112%. The growth in the assay with IGROV1 ovarian is 103%; in the assay with OVCAR-3 ovarian it was 113%; in the assay with HS 578T breast, 98.6%; with NCI/ADR-RES ovarian, 104%; with T-47D breast, 97.3%; in the assay on BT-549 breast, 100%. The growth in the assay on MDA-MB-435 melanoma was 114%; with SW-620 colon, 105%; in the assay with MCF7 breast, 95.2%; with HCT-116 colon it was 97.8%; with HCC-2998 colon, 117%; with KM12 colon, 104%. Besides, the growth in the assay with MDA-MB-468 breast is 113%.

As for `Cn1cc(-c2cc(N)n3nc(-c4c[nH]c5ccc(Br)cc45)cc3n2)c2cccnc21`, the growth in the assay with SR leukemia is -23.6% (active); with RPMI-8226 leukemia, 3.37% (active); with OVCAR-8 ovarian, -68.8% (active); in the assay on OVCAR-5 ovarian it was -87.4% (active); in the assay with OVCAR-4 ovarian it was -42.2% (active); with SK-OV-3 ovarian, -72.6% (active). Moreover, the growth was -69.8% (active) in the assay with IGROV1 ovarian; -78.9% (active) in the assay on OVCAR-3 ovarian; -38.8% (active) in the assay on HS 578T breast; -55.7% (active) with NCI/ADR-RES ovarian; -75.7% (active) in the assay with T-47D breast; -83.7% (active) with BT-549 breast. Further, the growth with MDA-MB-435 melanoma is -77.7% (active); in the assay with SW-620 colon, -78.6% (active); in the assay on MCF7 breast it was -78.5% (active); in the assay on HCT-116 colon, -87.9% (active); with HCC-2998 colon, -97.8% (active); in the assay with KM12 colon, -78.3% (active). Moreover, the growth with MDA-MB-468 breast was -92.1% (active).

Consider `CN(C)c1nc(NCCNS(=O)(=O)c2ccc(C(=O)/C=C/c3ccccc3)cc2)nc(Nc2ccc(F)cc2)n1`, for which the growth in the assay with SR leukemia is -4.76% (active); in the assay on RPMI-8226 leukemia, 18.2%; with OVCAR-8 ovarian it was 41.9%; in the assay on OVCAR-5 ovarian, 38.2%; in the assay on OVCAR-4 ovarian, 25.2%; with SK-OV-3 ovarian, 97.8%. The growth in the assay with IGROV1 ovarian was 8.78% (active); with OVCAR-3 ovarian, -42.2% (active); with HS 578T breast, 72.9%; in the assay on NCI/ADR-RES ovarian, 15.7%; in the assay with T-47D breast, 25.6%; in the assay on BT-549 breast, 24.9%. For the same compound, the growth in the assay on MDA-MB-435 melanoma is 4.21% (active); in the assay with SW-620 colon, -4.39% (active); in the assay with MCF7 breast it was -82.8% (active); in the assay with HCT-116 colon, -53% (active); with HCC-2998 colon it was -75.7% (active); in the assay on KM12 colon, -78.4% (active). Also, the growth in the assay with MDA-MB-468 breast is 1.47% (active).

As to `COc1cc2c(c(OC)c1OC)C(=O)CC(c1cccc(NC(=O)c3cccc(N)c3)c1)O2` (configuration not stated), the growth with SR leukemia was 47.7%; in the assay with RPMI-8226 leukemia, 57.4%; with OVCAR-8 ovarian, 55%; with OVCAR-5 ovarian it was 123%; in the assay with OVCAR-4 ovarian, 64.1%; with SK-OV-3 ovarian it was 107%. For the same compound, the growth is 86.7% with IGROV1 ovarian; 80.9% in the assay with OVCAR-3 ovarian; 90.3% in the assay on HS 578T breast; 68.2% with NCI/ADR-RES ovarian; 35.5% in the assay with T-47D breast; 63.8% in the assay on BT-549 breast. Also, the growth was 77.4% in the assay on MDA-MB-435 melanoma; 94.1% in the assay on SW-620 colon; 57.8% with MCF7 breast; 65.4% in the assay on HCT-116 colon; 114% in the assay with HCC-2998 colon; 72.2% with KM12 colon. The growth in the assay on MDA-MB-468 breast was 65.6%.
